Assay outcomes (PubChem)
The entries come from a sample that favours hits as a whole.
Dicer processing: inhibitors of Dicer pre-microRNA processing, primary screen, biochemical, cat-ELCCA, chemiluminescence | 6% of 47,000 active | cat-ELCCA pre-miR-21 Dicer processing; stronger effect = higher value | AID 1347074, 2019 | z-score at 25 µM; in the data active means z-score above about 3, passing the limit was not always enough;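 further: plate controls were vehicle for no effect and no enzyme for full effect; higher signal means more uncleaved substrate so more Dicer inhibition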
Active calls of the source: *.

What do the screens show for `CCOC(=O)c1c(C)oc2ccc(N(C(=O)C3CCCCC3)S(=O)(=O)c3cccs3)cc12`?
Dicer processing: 2.1

What do the screens show for `CCC(CO)NS(=O)(=O)c1cc(-c2nnc3c4ccccc4c(C)nn23)ccc1OC` (configuration not stated)?
Dicer processing: 2.8

Results for C[C@@H](NCCc1ccc(O)cc1)[C@@H](O)c1ccc(O)cc1 ?
Dicer processing: 9.7*

Results for COC(=O)c1c(NC(=O)c2ccc(Cl)cc2)csc1C ?
Dicer processing: -0.2

How did CCOC(=O)c1cc(C(=O)OCC)c(C(F)(F)F)nc1/C=C/N(C)C do in these assays?
Dicer processing: -0.49

How did CCOC(=O)c1sc(N2C(=O)c3oc4ccc(C)cc4c(=O)c3C2c2ccc(O)cc2)nc1C (configuration not stated) do in these assays?
Dicer processing: 0.43

How did CCOC(=O)c1c(NC(=O)CSc2nnc3c(n2)[nH]c2ccccc23)sc2c1CCCC2 do in these assays?
Dicer processing: 0.97

How did COc1ccc(C2CC(=O)C3=C(C2)NC(C)=C(C(=O)OC(C)C)C3c2ccc(F)cc2)cc1OC (configuration not stated) do in these assays?
Dicer processing: 2.5

What do the screens show for `O=C(CSc1nnc(-c2ccco2)o1)Nc1nnc(-c2cccs2)s1`?
Dicer processing: -4.2

What do the screens show for `CC(NC(=O)c1nn2c(c1Cl)NC(c1ccccc1)CC2C(F)(F)F)c1ccccc1` (configuration not stated)?
Dicer processing: -0.69

What do the screens show for `CSC(N)=Nc1ccc(Cl)c(Cl)c1`?
Dicer processing: 2.4

Results for c1ccc(-c2ccc(-c3nc(-c4ccccn4)no3)cc2)cc1 ?
Dicer processing: 5.2*

How did S=c1[nH]nc(CN2c3ccccc3Sc3ccccc32)n1-c1ccc(Cl)cc1Cl do in these assays?
Dicer processing: -0.24

What do the screens show for `CN(C)c1ccc(/C=N/N=C(\C(=O)c2ccccc2)c2ccccc2)cc1`?
Dicer processing: 1.4

How did CCOC(=O)NC(Nc1ccccc1C(F)(F)F)(C(=O)OCC)C(F)(F)F (configuration not stated) do in these assays?
Dicer processing: -0.62

Results for Cn1nc(CC(=O)Nc2nncs2)c2ccccc2c1=O ?
Dicer processing: -1.5

How did O=c1sc2ccccc2c(Nc2ccccc2)c1[N+](=O)[O-] do in these assays?
Dicer processing: 3.6*

What do the screens show for `COc1ccc(C2C(C#N)=C(N)OC3=C2C(=O)CC(C)(C)C3)cc1OCc1ccccc1` (configuration not stated)?
Dicer processing: 3*

What do the screens show for `CC[n+]1c(/C=C/c2ccc(N(C)C)cc2)sc2ccccc21`?
Dicer processing: 0.65

What do the screens show for `COC(=O)CSC1=C(C#N)C(=O)NC(c2ccc(OC)cc2)S1` (configuration not stated)?
Dicer processing: 1.5

How did COC(=O)c1cc(/C=C/C(=O)N(C(=O)NC2CCCCC2)C2CCCCC2)cn1C do in these assays?
Dicer processing: 0.64

What do the screens show for `CCOC(=O)c1cnc(S/C=C/C(=O)c2ccccc2)nc1N`?
Dicer processing: -1.3

What do the screens show for `COc1ccc2c(c1)C(C)=CC(C)(C)N2C(=O)CSc1nnc(C)s1`?
Dicer processing: -1.9

Results for O=C(O)/C=C/C(=O)Nc1ccc(C(=O)O)c(O)c1 ?
Dicer processing: 4.7*

What do the screens show for `CC(C)Cn1c(C(C)O)nc2ccccc21` (configuration not stated)?
Dicer processing: -0.35

Results for Cc1cccc(NC(c2ccncc2)c2ccc3cccnc3c2O)c1 (configuration not stated) ?
Dicer processing: 0.59

How did Cc1ccc2[nH]c(C)c(CN(C)Cc3ccccc3)c(=O)c2c1 do in these assays?
Dicer processing: 0.81

How did N#Cc1ccc(C(=O)CSc2nnc(-c3ccco3)n2-c2ccc(OCc3ccccc3)cc2)cc1 do in these assays?
Dicer processing: -0.82

How did COc1ccc(OCc2nnc3n2N=C(c2ccc(Br)cc2)CS3)cc1 do in these assays?
Dicer processing: 3*

Results for O=C(NCCCN1CCN(Cc2c(F)cccc2Cl)CC1)c1cn2cc(C(F)(F)F)cc(Cl)c2n1 ?
Dicer processing: -0.04

What do the screens show for `CCCCC1(O)C(=O)c2ccccc2N(C)C1=O` (configuration not stated)?
Dicer processing: -1.3

How did CC(C)C(=O)N(c1ccc2oc(=O)sc2c1)S(=O)(=O)c1ccc(Br)cc1 do in these assays?
Dicer processing: 0.6

Results for N#CCCCCOc1ccc2c(=O)cc(-c3ccccc3)oc2c1 ?
Dicer processing: 0.21

What do the screens show for `O=C(Nc1nnc(CCSc2ccc3ccccc3c2)s1)c1ccco1`?
Dicer processing: 1

What do the screens show for `Nc1nc(SCc2cccc(C(F)(F)F)c2)ncc1C(=O)O`?
Dicer processing: 0.43

Results for CSc1nsc(SCC(=O)NCc2ccco2)n1 ?
Dicer processing: -0.97

How did CCOC(=O)C1=C(C)N(c2ccc(Br)cc2)C(=O)C1 do in these assays?
Dicer processing: 3.8*

What do the screens show for `CN(C)CCCNC(=O)C(=O)Nc1ccccc1Oc1ccc(Cl)cc1Cl`?
Dicer processing: 0.16

How did O=C(CSc1nc2ccccc2nc1N1CCOCC1)NCc1ccco1 do in these assays?
Dicer processing: 3.4*

What do the screens show for `O=[N+]([O-])c1cccc(Cl)c1Oc1ccc(S(=O)(=O)Oc2ccc(Cl)cc2)cc1`?
Dicer processing: -0.53

What do the screens show for `Cc1c(Cc2ccc(Cl)c(Cl)c2)c(=O)oc2cc(O)ccc12`?
Dicer processing: 2.5

Results for C=CCN1C(=O)C(O)(CC(=O)c2ccc3c(c2)OCCO3)c2ccccc21 (configuration not stated) ?
Dicer processing: 0.54
